We go through 13 compounds from PubChem BioAssay (NCATS).

“And” between values parts separate entries of the source, which are not always exact repeats. Identical values can stand only once. Records with an inconclusive call do not appear. The source made the active and inactive calls. The call rests on the fitted dose curve.

This assay in a line: qHTS Assay for Lipid Storage Modulators (AID 1519). On activity change, negative = inhibition: on the % scale 0 is the no-effect control and ±100 the full control effect. The conditions noted are these: Drosophila S3 cells, BODIPY lipid droplet/cell ratio, laser cytometry, cells loaded with oleic acid. An excerpt: NIH Molecular Libraries Probe Production Centers Network [MLPCN]
NIH Chemical Genomics Center [NCGC]
Assay Submitter (PI): Beller, Mathias; Max-Planck-Institut fur Biophysikalische Chemie
NCGC Assay Overview: Storing lipids as a reservoir for energy or the anabolism of elementary metabolites is a common feature of probably all cells and is conserved from bacteria to humans. The universal cellular lipid storage organelle is the so-called lipid storage droplet (LD). Although ubiquitous, LDs share a simple structure composed of a hydrophobic core that harbors the storage lipids, which is shielded by a droplet-specific phospholipid monolayer to which proteins are attached. The current model of LD biogenesis involves an incorporation of the lipid core into the membrane leaflets of the endoplasmic reticulum (ER) followed by a subsequent budding-like maturation of a LD, which ultimately pinches off. Once released, LD volume can increase by localized lipogenesis or fusion of existing droplets. Storage lipids are re-mobilized enzymatically by lipase activity. Lipase regulation in the adipocyte is heavily studied and involves multiple components including catecholamine signaling, the LD-associated proteins Perilipin and comparative gene identification-58 (CGI-58) and at least two lipases named hormone sensitive lipase (HSL) and adipocyte triglyceride lipase (ATGL). LD regulation outside of the adipocyte is poorly understood and only few components are known. However, there is an urgent need to learn more about ectopic fat depots as mislocalized storage of lipids, for example in the liver or muscle, is an eminent health problem associated with insulin resistance or the metabolic syndrome. We developed a laser-scanning cytometer assay to enable 1,536-well screening and combined the results of the small molecules screen with an RNAi database based on lipid storage.
NCGC Assay Protocol Summary:
We dispensed 4 uL of cells at 1.25 x 10^6 cells/mL into LoBase Aurora COC 1,536-well plates (black walled, clear bottom) with a bottle-valve solenoid-based dispenser (Aurora) to obtain 5,000 cells/well. Triacsin C (Sigma-Aldrich T-4540), an inhibitor of long-chain fatty acyl CoA synthetase that blocks synthesis of triglycerides, was used as a positive control for lipid under-storage. A total of 23 nL of compound solution of different concentrations were transferred to the assay plates using a Kalypsys pin tool equipped with a 1,536-pin array containing 10-nL slotted pins (FP1S10, 0.457-mm diameter, 50.8 mm long; V&P Scientific). One microliter of oleic acid (400 uM) was added, and the plate was lidded with stainless steel rubber gasket lined lids containing pinholes. […] Fluorescence was detected by excitation of the fluorophores with a 488-nm laser on an Acumen Explorer (TTP Lab Tech). The total intensity in channel 1 (500-530 nm) reflected lipid droplet accumulation. […] The ratio of the total intensity in PMT channel 1 over total intensity of channel 3 was also calculated. Percent activity was computed relative to an internal control (100% inhibited lipid droplet deposition due to the presence of 20 uM Triacsin C), which was added to 32 wells/plate.

Where [1] appears, read: measured here: cell count channel max response.
The mark [2] stands for this setting: measured here: lipid channel max response.

Turning to `CC(C)NC[C@@H](O)COc1ccc(COCCOC(C)C)cc1`, the activity change, negative = inhibition is -1.04% (inactive) (at 25.7 µM (top of the series)) and 0.281% (inactive) (at 57.5 µM (top of the series)). Further, the max response under setting [1] is 2.54% and -5.68%; the max response under setting [2] was 6.08% and -6.81%.

Take `CC(=O)Nc1ccc(OC[C@@H](O)CNC(C)C)cc1`: the activity change, negative = inhibition was -2.39% (inactive) (at 25.7 µM (top of the series)) and -10.4% (inactive) (at 57.5 µM (top of the series)). Also, the max response was -2.07% and -0.999% under setting [1]; -5.59% and -8.67% under setting [2].

`C[C@@H](CCc1ccc(O)cc1)NCCc1ccc(O)c(O)c1`: the activity change, negative = inhibition (at 25.7 µM (top of the series)) was 0.472% (inactive). Also, the max response runs as follows: under setting [1], 1.22%; under setting [2], 2.79%.

Turning to `COc1ccccc1N1CCN(C[C@@H](O)COc2cccc3ccccc23)CC1`, where the note is “at 25.7 µM (top of the series)”, the activity change, negative = inhibition is -0.494% (inactive). The max response under setting [1] is -0.0145% and the max response under setting [2] is -0.579%.

Regarding `C=C[C@@]1(C)CC(=O)[C@@]2(O)[C@@]3(C)[C@@H](O)CCC(C)(C)[C@@H]3[C@H](O)[C@H](OC(C)=O)[C@@]2(C)O1`, the activity change, negative = inhibition (at 57.5 µM (top of the series)) was -0.114% (inactive). The max response reads like this: under setting [1], 13.9%; under setting [2], 18.7%.

Regarding `C[C@@H]1Nc2ccc(Cl)cc2S(=O)(=O)N1`, under “at 57.5 µM (top of the series)”, the activity change, negative = inhibition is 6.73% (inactive). For the same compound, the max response under setting [1] is -1.71% and the max response under setting [2] came to 3.08%.

For the compound `CCCCCC(=O)O[C@H](CC(=O)O)C[N+](C)(C)C`, the activity change, negative = inhibition (at 57.5 µM (top of the series)) was 1.82% (inactive). Besides, the max response stood at 0.652% under setting [1] and 2.66% under setting [2].

Turning to `C[N+](C)(CCCCCC[N+](C)(C)CCCN1C(=O)c2ccccc2C1=O)CCCN1C(=O)c2ccccc2C1=O`, the activity change, negative = inhibition (at 57.5 µM (top of the series)) was -4.59% (inactive). Moreover, the max response runs as follows: under setting [1], -18.6%; under setting [2], -20.9%.

Regarding `CCCCCCCCCCCCCCCC(=O)C(F)(F)F`, the activity change, negative = inhibition (at 57.5 µM (top of the series)) is 2.39% (inactive). For the same compound, the max response under setting [1] was -9.26% and the max response under setting [2] was -5.47%.

Regarding `COc1ccccc1NC(=O)Nc1nc(-c2cccnc2)nc2ccccc12`, the activity change, negative = inhibition (at 57.5 µM (top of the series)) was -0.716% (inactive). Further, the max response under setting [1] is -30.6% and the max response under setting [2] was -29%.

Turning to `COc1cc(N)c(Cl)cc1C(=O)OCCCN1CCCCC1`, for the setting “at 57.5 µM (top of the series)”, the activity change, negative = inhibition was 2.57% (inactive). The max response is, setting by setting: under setting [1], 19.2%; under setting [2], 21.4%.

Take `C=CC1=C(C)C2=NC1=CC1=NC(=CC3=NC(=CC4=NC(=C2)C(C)=C4CCC(=O)O)C(CCC(=O)O)=C3C)C(C=C)=C1C.[Zn]`: the activity change, negative = inhibition (at 57.5 µM (top of the series)) was -3.5% (inactive). Also, the max response was -8.49% under setting [1] and -12% under setting [2].

As for `NCCOB(c1ccccc1)c1ccccc1`, under “at 57.5 µM (top of the series)”, the activity change, negative = inhibition was -7.96% (inactive) and -2.88% (inactive). For the same compound, the max response reads like this: under setting [1], -4.57% and 13.6%; under setting [2], -11.1% and 11.6%.
